Out of some 96,000 compounds screened, about 19,000 (20%) were called active.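 The calls were made as follows: active = blocking of liver enzyme CYP2C9 beyond about 50% at 5 µM (limit read from the data); inactive = the rest.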 Not all results are given here.
What follows are molecules tested against Cytochrome P450 2C9 (Homo sapiens) (UniProt P11712) (assay: blockers of cytochrome P450 2C9 activity – biochemical, luminescence, ADME assay, primary screen (AID 777)). Details: CYP2C9 Supersomes, luciferin-H conversion, at 5 µM, hits give high values.
Cytochrome P450 2C9 (Homo sapiens), sequence (P11712 whole entry, looked up): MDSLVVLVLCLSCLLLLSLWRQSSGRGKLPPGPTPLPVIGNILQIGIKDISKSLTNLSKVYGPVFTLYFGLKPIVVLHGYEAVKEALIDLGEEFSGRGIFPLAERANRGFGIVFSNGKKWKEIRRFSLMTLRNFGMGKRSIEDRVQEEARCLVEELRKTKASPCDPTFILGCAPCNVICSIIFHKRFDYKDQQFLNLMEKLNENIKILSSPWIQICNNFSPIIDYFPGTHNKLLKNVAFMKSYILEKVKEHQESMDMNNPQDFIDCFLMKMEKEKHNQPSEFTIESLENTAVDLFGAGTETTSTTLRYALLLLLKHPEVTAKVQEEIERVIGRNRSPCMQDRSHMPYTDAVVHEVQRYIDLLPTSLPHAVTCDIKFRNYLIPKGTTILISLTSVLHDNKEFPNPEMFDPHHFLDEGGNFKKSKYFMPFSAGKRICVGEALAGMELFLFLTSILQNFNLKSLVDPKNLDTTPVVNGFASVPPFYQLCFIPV

Compound	inhibition
CCCC(C(=O)n1nc(C)cc1C)C(NS(=O)(=O)c1ccc(C)cc1)c1ccccc1 (stereo unspecified)	-1.9% (inactive)
CCCNc1ncnc2sc(C)c(C)c12	8.4% (inactive)
CCOn1c(SC(C)C)nc2ccccc2c1=O	17.6% (inactive)
COC(=O)c1ccc(CSc2ccc3nnc(-c4ccccc4)n3n2)o1	96.2% (active)
C[N+]1(CCNC(=O)/C=N/O)CCCCC1	5.6% (inactive)
CC1(C)CC(=O)c2cc(OCC(=O)NCC3CCCO3)ccc2O1 (stereo unspecified)	18.5% (inactive)
Cc1cc(C)c(NC(=O)CS(=O)CC(=O)Nc2cccnc2)c(C)c1 (stereo unspecified)	22.7% (inactive)
Cc1cc(C)nc(SCc2nnc(SCC(=O)OC3CCCCC3)o2)n1	7% (inactive)
FC(F)(F)COc1nc(N2CCCCC2)nc(N2CCNCC2)n1	-4.2% (inactive)
O=C(CSCc1ccc([N+](=O)[O-])cc1)NCCSCc1ccccc1	44.2% (inactive)
Cc1csc(OCC(=O)Nc2ccc(C)c(C)c2)n1	4.4% (inactive)
C=CCOC(=O)C1=C(C)NC(C)=C(C(=O)OCC=C)C1c1cccs1	96.8% (active)
CCn1c(CNc2ccc(OC)cc2)nnc1SCC(=O)c1ccc(OC)cc1	25.4% (inactive)
COC(=O)[C@@H](NC(=O)NCc1cccc(OC)c1)C(C)C	-12.5% (inactive)
Clc1ccc2c(c1)C1=C(C(c3ccncc3)O2)C(c2ccc(Br)cc2)n2ncnc2N1 (stereo unspecified)	82% (active)
CNC(=S)NNC(=O)c1sccc1OCc1ccccc1	12.2% (inactive)
Cn1c(C(=O)OC(C(=O)NC2CCCCC2)c2ccccn2)cc2sccc21 (stereo unspecified)	-7.2% (inactive)
CN1CCCc2cc(C#N)c(=O)[nH]c21	45.5% (inactive)
CC(C)(C)c1cc(=O)n2c(nc3ccccc32)[nH]1	52% (active)
CCSc1ncnc2c(C#N)c3n(c12)CCCCC3	17.9% (inactive)
CC1CCN(CC(=O)c2c[nH]c3ccccc23)CC1	4.9% (inactive)
c1cnc(Nc2nc(-c3ccc4ccccc4c3)cs2)nc1	-3.5% (inactive)

Compound	inhibition
Cc1occc1C(=O)Nc1nnc(C2CCCCC2)s1	0.6% (inactive)
COc1ccc(/C=N\NC(=O)c2sc(N)nc2C)cc1OC	5.4% (inactive)
Cc1ccc(S(=O)(=O)Cn2nnnc2CN2CCN(Cc3ccc4c(c3)OCO4)CC2)cc1	29.7% (inactive)
Cc1nnc(OCC(=O)NCCC2=CCCCC2)c2ccccc12	-29.1% (inactive)
CSc1cccc(NC(=O)C2CCCN2S(=O)(=O)c2ccc3c(c2)CCC(=O)N3)c1 (stereo unspecified)	81.6% (active)
COc1ccc(N(C(=O)c2cccnc2)S(=O)(=O)c2ccc3c(c2)n(C)c(=O)n3C)cc1	86.2% (active)
CN(C)/C=C1/C(=O)Nc2ccccc21	-12.8% (inactive)
COc1ccc2oc(=O)c(C(=O)N3CCCc4ccccc43)cc2c1	-44.4% (inactive)
O=C(CSc1nnc(-c2ccco2)n1-c1ccccc1)NCCc1ccccc1	30.9% (inactive)
Cc1ccc(F)cc1NC(=O)c1cccc(N(C)C)c1	-1.6% (inactive)
O=C(Nc1cccc2ccccc12)N1CCN(Cc2ccc3c(c2)OCO3)CC1	38.9% (inactive)
O=C(Nc1ccc2c(c1)OCCO2)C(c1ccc(F)cc1)N1CCCCC1 (stereo unspecified)	67.1% (active)
COc1ccc(N=Cc2c(O)[nH]c3ccccc23)cc1OC	2.9% (inactive)
COCCNC(=O)c1ccccc1-c1nc(-c2ccccc2Cl)no1	83.9% (active)
O=C(Nc1cccc(OCC(=O)N2CCOCC2)c1)C1CCCCC1	-6.8% (inactive)
OCCN1CCOCCOCCN(CCO)CCN(CCO)CC1	12.8% (inactive)
COC(=O)c1cccc(NC(=O)CSc2nc(C)cc(=O)[nH]2)c1	42.6% (inactive)
Cc1cccc(C)c1NC(=O)CCS(=O)(=O)c1cccc2nsnc12	-1% (inactive)
Nc1ccc(-c2sc(N)nc2-c2ccccc2)cc1	12.4% (inactive)
Cc1noc(C)c1C(=O)N(CC(=O)NC1CCCC1)Cc1ccccc1F	26.2% (inactive)
COc1ccc(/C=C(\NC(=O)c2ccc(OC)c(OC)c2)C(=O)NCCc2c[nH]c3ccccc23)cc1	42.3% (inactive)
COc1ccc(-c2nnc(SCC(=O)NC3CCCCC3)o2)cc1OC	7% (inactive)

Compound	inhibition
COc1ccc(C(C#N)Nc2ccc(C)cc2)cc1 (stereo unspecified)	-0.6% (inactive)
O=C(NCCCN1CCOCC1)c1cc2c(s1)CCC2	-6.3% (inactive)
C=C(Br)CN1CCN(CC(=C)Br)CC1	-1.7% (inactive)
O=C(Nc1cccc(NC(=O)N2CCN(c3ccccc3)CC2)c1)N1CCN(c2ccccc2)CC1	54% (active)
C[N+](C)(C)CCNC(=O)c1c(O)c2c([nH]c1=O)CCCC2	6.6% (inactive)
Cc1ccc(NC(=O)Nc2ccc3oc(C)nc3c2)cc1	8.7% (inactive)
CCOc1ccc(-c2nnn(CC(=O)N3CCN(c4ccc(F)cc4)CC3)n2)cc1OCC	-6.1% (inactive)
Cc1ccc(OCC(=O)Nn2cnc3ccccc32)cc1	6.6% (inactive)
COC(=O)C(C)n1cnc2c(nnn2-c2cccc(Cl)c2)c1=O (stereo unspecified)	1.7% (inactive)
CC(C)[C@H](NC(=O)Nc1ccc(S(N)(=O)=O)cc1)C(=O)O	-7.3% (inactive)
CS(=O)(=O)N1CCN(C(=O)Cc2ccccc2)CC1	-5.4% (inactive)
N#C/C(=C(/O)Cc1cccc2ccccc12)c1nc2ccccc2s1	76.6% (active)
CCOC(=O)N1CCC(NC(=O)COc2cc(=O)n(C)c3ccccc23)CC1	-30.2% (inactive)
CC(=O)Nn1cc2c(=O)n(C)c(=O)n(C)c2c1	-1.4% (inactive)
Cc1ccc(C(C(=O)NC2CCCC2)N(Cc2ccco2)C(=O)CCC(=O)Nc2ccccn2)cc1 (stereo unspecified)	28.7% (inactive)
CCOC(=O)CSc1nc2c(c(=O)n(C)c(=O)n2C)n1Cc1ccccc1F	60.5% (active)
CCOC(=O)C1CCCN(Cc2nc(N)nc(Nc3ccc(C)cc3)n2)C1 (stereo unspecified)	13.1% (inactive)
NC(=O)C1(N2CCCCC2)CCN(C(=S)Nc2ccc(Cl)cc2)CC1	20.5% (inactive)
CCN(CC)C(=O)CN(c1cccc(OC)c1)S(=O)(=O)c1ccc(C)cc1	94% (active)
Cc1nn(Cc2ccc(C(=O)N3N=C(C(F)F)CC3(O)C(F)F)cc2)c(C)c1[N+](=O)[O-] (stereo unspecified)	25.2% (inactive)
c1ccc(Nc2nc(N3CCOCC3)c3ccccc3n2)cc1	56.9% (active)
CSc1ncccc1C(=O)OCC(=O)N1CCOCC1	-8% (inactive)
